# Measured values published in publication PMC5540273 (PLoS ONE, 2017).
# Tests used:
# Settings in all cases: concentration: 1 μM, replicates: in singlicate; n = 1
# DMPK = test system: DMPK
# DRAK1 = test system: T1, DRAK1
# T1 construct: gene STK17A
# DRAK2 = test system: T2, DRAK2
# T2 construct: gene STK17B
# DYRK1A = test system: DYRK1A
# DYRK1B = test system: DYRK1B
# DYRK2 = test system: DYRK2
# EGFR = test system: EGFR
# EIF2AK1 = test system: EIF2AK1
# EPHA1 = test system: EPHA1
# EPHA2 = test system: EPHA2
# EPHA3 = test system: EPHA3
# EPHA4 = test system: EPHA4
# EPHA5 = test system: EPHA5
# EPHA6 = test system: EPHA6
# EPHA7 = test system: EPHA7
# EPHA8 = test system: EPHA8
# EPHB1 = test system: EPHB1
# EPHB2 = test system: EPHB2
# EPHB3 = test system: EPHB3
# EPHB4 = test system: EPHB4
# 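Further: KINOMEscan kinase panel screen.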
Structure (SMILES),%Inh (DMPK) [%],%Inh (DRAK1) [%],%Inh (DRAK2) [%],%Inh (DYRK1A) [%],%Inh (DYRK1B) [%],%Inh (DYRK2) [%],%Inh (EGFR) [%],%Inh (EIF2AK1) [%],%Inh (EPHA1) [%],%Inh (EPHA2) [%],%Inh (EPHA3) [%],%Inh (EPHA4) [%],%Inh (EPHA5) [%],%Inh (EPHA6) [%],%Inh (EPHA7) [%],%Inh (EPHA8) [%],%Inh (EPHB1) [%],%Inh (EPHB2) [%],%Inh (EPHB3) [%],%Inh (EPHB4) [%]
Cc1nnc(-c2ccc(C)c(-c3ccc(C(=O)Nc4ccc(NS(C)(=O)=O)cc4)cc3)c2)o1 [GW702865],0,0,0,0,1,0,13,0,0,16,8,0,0,0,0,3,6,10,0,5
O=C(Nc1cccc(-c2nn3ncccc3c2-c2ccnc(Nc3cccc(C(F)(F)F)c3)n2)c1)c1c(F)cccc1F [GSK299495],0,4,0,14,0,0,99.1,18,41,0,0,8,0,11,54,49,29,0,14,9
Cc1cccc(Cn2ccn3c(=O)cc(N4CCOCC4)nc23)c1 [GSK2297542],3,1,0,24,17,12,22,11,16,15,12,10,0,9,0,19,23,0,13,15
CNc1ncnc2[nH]ncc12 [SKF-18355],0,10,0,0,0,37,0,0,0,0,11,0,0,0,0,29,0,0,0,0
c1ccc(-c2n[nH]cc2-c2ccnc3ccccc23)nc1 [GW271431],2,19,18,17,20,0,35,14,16,4,14,2,0,1,6,9,32,0,7,11
COc1ccc(Nc2ncc(C#N)c(Nc3ccccc3C(N)=O)n2)cc1N1CCN(C)CC1.Cl [GSK1558669],88,99.1,83,99.8,87,99.1,92.7,48,92.9,80,95,61,35,86,81,29,98.6,59,28,76
NCC(NC(=O)c1cc(-c2cn[nH]c2)c(-c2ccnc3[nH]ccc23)s1)c1ccccc1.O=C(O)C(F)(F)F.O=C(O)C(F)(F)F (stereo not drawn) [GSK1325775],95.8,90.6,0,44,35,79,4,0,13,0,31,0,0,0,0,7,13,0,1,0
Cn1cc(-c2ccc3c(c2)CCN3C(=O)Cc2ccccc2Cl)c2c(N)ncnc21 [GSK2608885],0,0,0,7,12,29,100,6,88,77,34,62,0,58,92,93.5,43,64,0,15
O=c1cc(N2CCOCC2)nc2n(Cc3cccc(C(F)(F)F)c3)ccn12 [GSK2297543],9,0,0,6,0,5,25,0,0,13,0,6,0,0,0,2,24,0,3,7
CCc1ccnc(/C=C/c2n[nH]c3cc(Sc4ccccc4C(=O)NC)ccc23)c1,6,12,0,8,4,0,0,14,0,0,0,1,5,0,2,7,4,0,0,0
O=C1NC(=O)C(N2CCc3ccccc32)=C1c1cccc(Cl)c1 [SB-408010],7,0,0,0,0,7,0,5,3,15,0,19,17,18,0,0,0,3,23,22
CCc1nc(-c2cccc(C)c2)c(-c2ccnc(NCc3ccccc3)c2)s1,0,2,16,0,23,2,0,0,0,1,0,0,0,17,4,11,15,6,0,3
O=C(c1ccc(-c2cc(-c3c[nH]nc3-c3ccccn3)ccn2)cc1)N1CCOCC1 [GW812171],5,0,0,0,0,33,4,0,0,0,17,33,1,6,0,0,13,0,16,0
COc1ccc(Nc2nccc(N3CCC(NC(=O)Nc4cccc(C(C)=O)c4)C3)n2)cc1 (stereo not drawn) [GSK1379731],0,0,0,23,0,0,15,0,2,4,0,6,0,0,0,9,0,0,9,5
CN(C(=O)c1ccc(-c2cc(-c3c[nH]nc3-c3ccccn3)ccn2)cc1)C1CCOCC1 [GW810083],0,1,2,0,9,9,0,0,0,0,27,0,4,0,0,0,0,0,0,0
Cl.Nc1ncnc2occ(-c3ccc(NC(=O)Nc4cc(C(F)(F)F)ccc4F)cc3)c12 [SB-707548],0,0,0,0,0,14,30,0,79,97.5,76,93.9,91.5,99.3,98.9,99.7,96,94.4,94.7,96
O=C(NCCNc1ccnc(Nc2ccc(F)cc2)n1)Nc1ccccc1F [GSK1379880],0,0,0,15,6,12,22,0,19,0,0,6,0,0,2,21,38,0,0,0
O=C(NCCNc1ccnc(Nc2ccc(F)cc2)n1)c1cc2ccccc2s1 [GSK1379874],0,8,33,2,17,15,23,0,10,30,0,0,0,0,6,18,0,0,12,0
Cc1cn2c(=O)cc(N3CCOCC3)nc2n1Cc1cccc(Cl)c1Cl [GSK2334006],12,0,12,20,36,0,45,2,51,21,0,19,0,10,7,21,16,7,17,19
Cc1cccc(-c2nc(-c3ccc(S(C)(=O)=O)cc3)sc2-c2ccncc2)c1,0,0,0,0,7,0,0,1,0,10,9,48,1,44,19,21,14,13,34,41
COc1cc2c(cc1OCCN1CCN(C)CC1)ncc1c3ccc(C#N)cc3[nH]c21,0,100,100,94.6,62,60,0,0,0,0,18,1,0,0,0,0,10,0,2,0
